# Measured values from PubChem BioAssay.
# The source made the active and inactive calls.
# What was measured:
# [1] = compound effects on lung adenocarcinoma cell viability – A549, calcein-AM fluorescence, 48 h, basal, profiling panel (AID 1162); details: higher = more signal
# [2] = compound effects on differentiated 3T3-L1 adipocyte viability – cell-based, 3T3-L1 adipocytes, calcein-AM fluorescence, 48 h, basal, profiling panel (AID 1163); details: 3T3-L1 adipocytes viability, higher = more signal
# [3] = compound effects on hepatocellular carcinoma cell viability – HepG2, calcein-AM fluorescence, 48 h, basal, profiling panel (AID 1164); details: higher = more signal
# [4] = compound effects on multiple myeloma cell viability – MM1S, calcein-AM fluorescence, 48 h, basal, profiling panel (AID 1165); details: higher = more signal;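 further: viability of MM1S multiple myeloma cells under basal unstimulated conditions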
# [5] = calcein-AM signal in unstimulated myeloma cells – cell-based, calcein-AM fluorescence, 48 h, PK04 Diversity Set, profiling panel (AID 1166); details: RPMI8226 myeloma viability, higher = more signal;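 further: cells grown under basal conditions without added stimulus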
# [6] = JC-1 mitochondrial signal, unstimulated HepG2 cells – cell-based, JC-1 fluorescence, 24 h, 100 nL compound, profiling panel (AID 1167); details: HepG2 mitochondrial potential, higher = more signal
# [7] = JC-1 mitochondrial signal, unstimulated adipocytes – cell-based, JC-1 fluorescence, 3T3-L1 adipocytes, 24 h, 100 nL compound, profiling panel (AID 1168); details: JC-1 mitochondrial fluorescence, higher = more signal, called active from +8 up or from −8 down
# [8] = JC-1 mitochondrial signal, unstimulated myeloma cells – cell-based, JC-1 fluorescence, RPMI8226, 24 h, 100 nL compound, profiling panel (AID 1169); details: JC-1 mitochondrial potential fluorescence, higher = more signal
# [9] = JC-1 mitochondrial signal, unstimulated MM1S myeloma – cell-based, JC-1 fluorescence, 24 h, 100 nL compound, profiling panel (AID 1170); details: MM1S mitochondrial potential, higher = more signal
# [10] = resazurin metabolic signal in A549 cells – cell-based, resazurin fluorescence, 24 h, PK04 Diversity Set, profiling panel (AID 1171); details: A549 viability, higher = more signal, called active from +8 up or from −8 down
# Further: test concentration not given here.
Structure (SMILES),z-score [1],z-score [2],z-score [3],z-score [4],z-score [5],z-score [6],z-score [7],z-score [8],z-score [9],z-score [10]
O=C(CS)NCCCCCCNC(=O)[C@H]1C[C@H]2C(=O)N[C@@H](Cc3ccccc3)C(=O)N2[C@H]1c1ccc(O)cc1,0.215,0.0724,-0.521,-1.51,0.388,-1.57,-1.09 (inactive),-0.254,0.046,1.26 (inactive)
C=C(C)c1cc2c(c(CCCCCC)n1)[Si](C(C)C)(C(C)C)OC2,-0.926,-0.197,-0.567,0.134,0.414,-0.592,-0.617 (inactive),0.56,-0.369,0.867 (inactive)
O=C1C2C=CC(C(O)c3ccc(Br)cc3)N(Nc3ccccc3F)C2C(=O)N1c1ccccc1 (stereo not given),1.79,0.085,0.418,1.05,-0.0004,-0.629,-1.56 (inactive),0.417,-1.46,0.0502 (inactive)
COCCCNC(=O)[C@@]1(Cc2ccccc2N=[N+]=[N-])N=C(c2ccc(OCCCO)cc2)O[C@H]1c1ccccc1,-1.07,0.538,-0.412,-1.41,-2.78,1.02,1.27 (inactive),-1.03,-0.34,0.308 (inactive)
